Here are results for 3 sequences from PMC7862700, “An all-to-all approach to the identification of sequence-specific readers for epigenetic DNA modifications on cytosine”.

Assay in all cases: DAPPL (digital affinity profiling via proximity ligation, sequencing); 10 mM Tris-HCl pH 7.5, 50 mM NaCl, 1 mM DTT, 4% glycerol, room temperature, 30 min; GST-TFs on glutathione beads, 16-mer random dsDNA library, 0.1% formaldehyde crosslink after washing; high values mean tight binding
Common to all, as to settings: protein: recombinant; tags: N-terminal GST; dsDNA, one strand shown

The target in one test is T1, ELK1 (Homo sapiens, UniProt P19419 1-428).
T1 sequence: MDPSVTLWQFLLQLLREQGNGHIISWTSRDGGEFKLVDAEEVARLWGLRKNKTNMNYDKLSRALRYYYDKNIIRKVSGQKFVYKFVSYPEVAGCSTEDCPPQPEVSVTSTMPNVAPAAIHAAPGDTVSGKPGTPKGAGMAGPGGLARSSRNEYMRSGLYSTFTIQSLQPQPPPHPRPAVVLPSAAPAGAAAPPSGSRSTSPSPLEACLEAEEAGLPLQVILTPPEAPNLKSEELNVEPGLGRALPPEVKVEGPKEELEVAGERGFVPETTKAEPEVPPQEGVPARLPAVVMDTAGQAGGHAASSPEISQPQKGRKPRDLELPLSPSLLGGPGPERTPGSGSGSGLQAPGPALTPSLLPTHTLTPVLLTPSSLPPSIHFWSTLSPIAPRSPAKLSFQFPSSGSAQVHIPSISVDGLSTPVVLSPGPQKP
In outline: (§1)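 GST fusions of human transcription factors were expressed in yeast and captured with glutathione beads. Once given DNA barcodes and pooled alongside a tag-only sample, they were incubated for 30 min at room temperature with 200 nmole of a random double-stranded 16-mer DNA library in Tris/NaCl/DTT/glycerol buffer, then washed, crosslinked (0.1% formaldehyde), proximity-ligated, PCR-amplified and sequenced on an Illumina NextSeq500. The binding signal of each hexamer is its read frequency for a factor divided by its frequency for the tag-only sample.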

For a further test, the target named is ELF1 (Homo sapiens, UniProt P32519 1-619). A digest of the protocol: as §1
ELF1, sequence (P32519 whole entry): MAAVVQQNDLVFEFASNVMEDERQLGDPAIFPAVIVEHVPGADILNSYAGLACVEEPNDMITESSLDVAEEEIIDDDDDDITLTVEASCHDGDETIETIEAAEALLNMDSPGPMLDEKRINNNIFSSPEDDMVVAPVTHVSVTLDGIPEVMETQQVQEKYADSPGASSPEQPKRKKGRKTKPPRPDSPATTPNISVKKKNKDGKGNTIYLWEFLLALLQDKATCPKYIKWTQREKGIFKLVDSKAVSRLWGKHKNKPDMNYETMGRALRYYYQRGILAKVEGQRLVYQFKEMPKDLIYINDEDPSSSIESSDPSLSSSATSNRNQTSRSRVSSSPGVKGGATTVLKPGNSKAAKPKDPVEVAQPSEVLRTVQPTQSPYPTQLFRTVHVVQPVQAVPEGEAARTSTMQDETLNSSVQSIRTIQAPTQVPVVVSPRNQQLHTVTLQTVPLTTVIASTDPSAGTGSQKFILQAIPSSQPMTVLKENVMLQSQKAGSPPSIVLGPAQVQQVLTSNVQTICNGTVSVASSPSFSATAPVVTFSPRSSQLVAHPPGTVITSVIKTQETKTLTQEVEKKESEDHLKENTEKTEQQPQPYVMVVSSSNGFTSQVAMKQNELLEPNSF
In a further test the target is T2, EHF (Homo sapiens, UniProt Q9NZC4 1-300).
T2 sequence: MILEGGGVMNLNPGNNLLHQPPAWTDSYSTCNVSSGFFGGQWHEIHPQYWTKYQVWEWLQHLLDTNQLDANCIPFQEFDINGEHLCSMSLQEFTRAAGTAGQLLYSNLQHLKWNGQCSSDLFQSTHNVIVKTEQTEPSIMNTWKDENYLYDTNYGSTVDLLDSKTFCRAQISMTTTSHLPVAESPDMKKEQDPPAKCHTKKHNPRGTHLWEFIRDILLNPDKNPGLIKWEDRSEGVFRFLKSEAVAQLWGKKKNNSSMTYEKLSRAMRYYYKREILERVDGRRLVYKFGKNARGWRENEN
A digest of the protocol:
as §1

The target in a further test is ETV5 (Homo sapiens, UniProt P41161 1-510). A digest of the protocol: as §1
ETV5, sequence (P41161 whole entry): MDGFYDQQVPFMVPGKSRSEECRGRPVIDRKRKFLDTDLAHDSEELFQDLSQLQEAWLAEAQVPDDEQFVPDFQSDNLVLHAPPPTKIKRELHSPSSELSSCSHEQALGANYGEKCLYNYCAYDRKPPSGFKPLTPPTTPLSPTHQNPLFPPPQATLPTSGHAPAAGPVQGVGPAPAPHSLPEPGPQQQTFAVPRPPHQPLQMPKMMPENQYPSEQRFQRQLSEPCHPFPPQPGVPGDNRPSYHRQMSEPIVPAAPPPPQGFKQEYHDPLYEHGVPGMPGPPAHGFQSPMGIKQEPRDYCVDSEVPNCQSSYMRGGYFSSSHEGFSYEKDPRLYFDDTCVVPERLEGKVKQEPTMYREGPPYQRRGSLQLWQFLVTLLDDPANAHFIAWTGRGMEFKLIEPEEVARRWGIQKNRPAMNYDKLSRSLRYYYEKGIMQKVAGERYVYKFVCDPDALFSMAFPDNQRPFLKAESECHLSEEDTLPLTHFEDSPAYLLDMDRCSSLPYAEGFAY
A further test has as its target ELF4 (Homo sapiens, UniProt Q99607 1-663). In outline:
as §1

The next test has as its target T3, ELK4 (Homo sapiens, UniProt P28324-2 1-405).
T3 sequence: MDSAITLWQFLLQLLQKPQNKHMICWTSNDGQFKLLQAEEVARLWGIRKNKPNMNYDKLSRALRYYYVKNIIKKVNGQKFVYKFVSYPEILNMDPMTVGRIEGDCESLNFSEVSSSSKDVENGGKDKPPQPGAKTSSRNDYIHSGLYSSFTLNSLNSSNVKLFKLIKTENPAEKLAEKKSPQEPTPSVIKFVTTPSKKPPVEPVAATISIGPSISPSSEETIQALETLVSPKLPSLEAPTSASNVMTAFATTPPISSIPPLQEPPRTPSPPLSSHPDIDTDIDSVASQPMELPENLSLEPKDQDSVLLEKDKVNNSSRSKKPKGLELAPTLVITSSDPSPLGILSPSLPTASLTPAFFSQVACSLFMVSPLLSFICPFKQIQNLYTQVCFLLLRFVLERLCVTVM
A digest of the protocol: as §1

The target of a further test is ETV1 (Homo sapiens, UniProt P50549 1-477). In outline: as §1
ETV1, sequence (P50549 whole entry): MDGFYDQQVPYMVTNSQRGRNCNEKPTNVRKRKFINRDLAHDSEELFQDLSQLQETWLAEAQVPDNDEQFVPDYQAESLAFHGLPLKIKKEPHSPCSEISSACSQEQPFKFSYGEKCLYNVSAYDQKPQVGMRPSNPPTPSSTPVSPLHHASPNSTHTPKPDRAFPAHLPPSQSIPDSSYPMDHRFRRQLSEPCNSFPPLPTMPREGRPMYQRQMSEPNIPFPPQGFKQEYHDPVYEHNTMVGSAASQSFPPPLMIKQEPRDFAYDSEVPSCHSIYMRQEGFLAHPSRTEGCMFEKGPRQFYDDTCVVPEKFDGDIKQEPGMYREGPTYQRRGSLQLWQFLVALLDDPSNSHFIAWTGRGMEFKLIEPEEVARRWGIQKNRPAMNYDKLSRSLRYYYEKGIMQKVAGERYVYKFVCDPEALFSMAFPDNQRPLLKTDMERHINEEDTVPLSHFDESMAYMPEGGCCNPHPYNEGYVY
Another test has as its target T4, ETV7 (Homo sapiens, UniProt Q9Y603 1-341).
T4 sequence: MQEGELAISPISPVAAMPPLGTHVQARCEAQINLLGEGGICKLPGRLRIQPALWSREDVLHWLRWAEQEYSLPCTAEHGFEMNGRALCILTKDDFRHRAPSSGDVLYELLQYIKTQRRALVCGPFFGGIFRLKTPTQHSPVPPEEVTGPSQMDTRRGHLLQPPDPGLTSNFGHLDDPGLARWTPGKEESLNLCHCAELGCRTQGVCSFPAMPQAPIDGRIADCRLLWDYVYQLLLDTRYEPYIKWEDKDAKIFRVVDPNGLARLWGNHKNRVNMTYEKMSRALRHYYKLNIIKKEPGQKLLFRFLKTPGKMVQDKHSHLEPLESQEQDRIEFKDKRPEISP
In outline: as §1

A further test has as its target T5, ETV3 (Homo sapiens, UniProt P41162-2 1-143).
T5 sequence: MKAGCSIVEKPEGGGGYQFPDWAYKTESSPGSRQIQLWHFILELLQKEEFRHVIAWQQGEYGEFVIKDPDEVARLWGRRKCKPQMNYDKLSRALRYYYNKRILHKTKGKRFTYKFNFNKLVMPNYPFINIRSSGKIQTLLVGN
In outline: as §1

Another test deals with T6, ELF3 (Homo sapiens, UniProt P78545 1-371).
T6 sequence: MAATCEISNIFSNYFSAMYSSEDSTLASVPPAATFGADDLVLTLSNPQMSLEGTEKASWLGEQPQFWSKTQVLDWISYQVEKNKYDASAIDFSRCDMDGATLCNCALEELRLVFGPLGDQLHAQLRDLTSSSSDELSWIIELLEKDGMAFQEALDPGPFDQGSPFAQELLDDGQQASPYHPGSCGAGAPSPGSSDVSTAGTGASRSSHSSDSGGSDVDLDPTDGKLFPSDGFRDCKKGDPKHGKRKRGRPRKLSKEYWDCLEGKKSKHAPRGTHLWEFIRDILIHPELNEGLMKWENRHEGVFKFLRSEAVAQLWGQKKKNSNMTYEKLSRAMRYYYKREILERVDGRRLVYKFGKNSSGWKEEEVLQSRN
In outline: as §1

For the next test, the target named is T7, GABPA (Homo sapiens, UniProt Q06546 1-454).
T7 sequence: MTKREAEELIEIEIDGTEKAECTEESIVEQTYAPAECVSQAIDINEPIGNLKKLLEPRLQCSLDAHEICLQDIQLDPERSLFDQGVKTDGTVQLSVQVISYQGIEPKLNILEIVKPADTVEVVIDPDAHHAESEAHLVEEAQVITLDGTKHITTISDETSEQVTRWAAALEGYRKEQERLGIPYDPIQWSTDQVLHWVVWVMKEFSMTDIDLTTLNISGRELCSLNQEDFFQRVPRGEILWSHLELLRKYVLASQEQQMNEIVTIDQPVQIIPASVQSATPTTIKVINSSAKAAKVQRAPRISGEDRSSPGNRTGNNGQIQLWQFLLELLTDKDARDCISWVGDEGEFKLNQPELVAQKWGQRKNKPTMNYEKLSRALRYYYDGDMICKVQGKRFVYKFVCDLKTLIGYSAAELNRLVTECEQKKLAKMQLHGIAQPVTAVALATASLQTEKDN
A digest of the protocol:
as §1

The next test addresses SPIB (Homo sapiens, UniProt Q01892 1-262). In outline: as §1
The target in the next test is T8, FEV (Homo sapiens, UniProt Q99581 1-238).
T8 sequence: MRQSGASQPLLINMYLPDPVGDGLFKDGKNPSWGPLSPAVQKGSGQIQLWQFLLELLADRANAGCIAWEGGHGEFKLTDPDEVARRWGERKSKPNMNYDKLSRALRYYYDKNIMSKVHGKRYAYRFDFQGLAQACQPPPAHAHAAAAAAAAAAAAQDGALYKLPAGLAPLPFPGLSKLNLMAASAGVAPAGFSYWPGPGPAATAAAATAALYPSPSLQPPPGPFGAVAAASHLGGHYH
In outline: as §1

Another test concerns the target T9, ETV2 (Homo sapiens, UniProt O00321 1-342).
T9 sequence: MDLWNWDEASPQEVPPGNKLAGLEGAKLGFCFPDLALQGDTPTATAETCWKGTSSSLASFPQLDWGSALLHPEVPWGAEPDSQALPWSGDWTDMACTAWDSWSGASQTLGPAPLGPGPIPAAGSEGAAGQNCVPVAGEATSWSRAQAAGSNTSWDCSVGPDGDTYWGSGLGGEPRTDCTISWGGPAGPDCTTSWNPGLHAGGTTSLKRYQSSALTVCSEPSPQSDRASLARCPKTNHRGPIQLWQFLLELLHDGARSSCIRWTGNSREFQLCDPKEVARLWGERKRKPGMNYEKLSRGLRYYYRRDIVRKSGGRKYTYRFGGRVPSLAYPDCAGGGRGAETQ
A digest of the protocol:
as §1

In a further test the target is T10, SPDEF (Homo sapiens, UniProt O95238 1-335).
T10 sequence: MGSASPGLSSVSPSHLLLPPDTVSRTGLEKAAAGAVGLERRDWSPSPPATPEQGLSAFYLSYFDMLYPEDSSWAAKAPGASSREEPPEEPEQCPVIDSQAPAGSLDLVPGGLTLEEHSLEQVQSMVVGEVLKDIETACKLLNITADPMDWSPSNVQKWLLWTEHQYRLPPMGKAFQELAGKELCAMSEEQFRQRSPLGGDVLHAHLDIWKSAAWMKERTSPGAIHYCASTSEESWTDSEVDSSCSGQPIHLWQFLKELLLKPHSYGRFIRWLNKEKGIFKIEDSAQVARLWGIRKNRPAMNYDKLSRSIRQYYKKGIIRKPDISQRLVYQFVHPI
In outline: as §1

In a further test the target is ETV6 (Homo sapiens, UniProt P41212 1-452). In outline: as §1
ETV6, sequence (P41212 whole entry): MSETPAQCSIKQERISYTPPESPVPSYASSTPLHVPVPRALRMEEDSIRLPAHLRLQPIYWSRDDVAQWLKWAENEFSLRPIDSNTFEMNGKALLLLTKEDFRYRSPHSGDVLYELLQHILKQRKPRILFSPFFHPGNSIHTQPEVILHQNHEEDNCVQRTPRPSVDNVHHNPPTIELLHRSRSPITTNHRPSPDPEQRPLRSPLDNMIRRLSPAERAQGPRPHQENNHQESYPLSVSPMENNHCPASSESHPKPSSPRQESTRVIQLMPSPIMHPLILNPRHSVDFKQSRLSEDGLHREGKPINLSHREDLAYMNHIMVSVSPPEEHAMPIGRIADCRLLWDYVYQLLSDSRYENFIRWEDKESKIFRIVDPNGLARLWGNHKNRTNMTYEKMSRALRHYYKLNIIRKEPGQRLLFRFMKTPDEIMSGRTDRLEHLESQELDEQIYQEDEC

ELF4, sequence (Q99607 whole entry): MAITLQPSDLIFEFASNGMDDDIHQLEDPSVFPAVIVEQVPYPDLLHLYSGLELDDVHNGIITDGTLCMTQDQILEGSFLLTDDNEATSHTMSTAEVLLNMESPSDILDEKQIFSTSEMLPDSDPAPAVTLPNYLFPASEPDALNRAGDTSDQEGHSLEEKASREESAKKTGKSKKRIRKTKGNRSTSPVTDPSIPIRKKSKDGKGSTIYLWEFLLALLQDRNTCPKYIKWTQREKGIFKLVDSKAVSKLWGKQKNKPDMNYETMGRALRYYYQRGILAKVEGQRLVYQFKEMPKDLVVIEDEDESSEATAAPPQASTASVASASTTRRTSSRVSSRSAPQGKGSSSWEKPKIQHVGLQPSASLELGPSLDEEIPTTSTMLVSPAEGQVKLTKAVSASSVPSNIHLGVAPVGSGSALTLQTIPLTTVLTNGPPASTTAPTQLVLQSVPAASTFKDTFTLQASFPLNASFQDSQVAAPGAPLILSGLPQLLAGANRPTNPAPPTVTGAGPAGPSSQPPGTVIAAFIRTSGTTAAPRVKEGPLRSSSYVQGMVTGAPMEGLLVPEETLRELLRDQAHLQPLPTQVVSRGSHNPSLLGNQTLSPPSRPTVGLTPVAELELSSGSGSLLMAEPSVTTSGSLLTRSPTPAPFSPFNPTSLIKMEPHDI
SPIB, sequence (Q01892 whole entry): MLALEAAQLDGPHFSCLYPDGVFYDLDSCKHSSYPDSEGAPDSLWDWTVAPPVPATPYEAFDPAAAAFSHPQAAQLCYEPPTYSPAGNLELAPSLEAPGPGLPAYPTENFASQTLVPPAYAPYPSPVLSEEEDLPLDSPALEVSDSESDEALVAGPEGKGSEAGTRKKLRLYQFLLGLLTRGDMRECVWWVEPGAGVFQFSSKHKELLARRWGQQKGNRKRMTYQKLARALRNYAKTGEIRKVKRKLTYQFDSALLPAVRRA

TAGCGT: the binding signal in the test with ELK1 was 1 fold enrichment (6-mer frequency, TF over GST control); with ELF1 it was 1.02 fold enrichment (6-mer frequency, TF over GST control); with EHF, 1 fold enrichment (6-mer frequency, TF over GST control); in the test with ETV5, 1.03 fold enrichment (6-mer frequency, TF over GST control); with ELF4, 1.02 fold enrichment (6-mer frequency, TF over GST control); in the test with ELK4, 1.07 fold enrichment (6-mer frequency, TF over GST control). The binding signal in the test with ETV1 was 1.03 fold enrichment (6-mer frequency, TF over GST control); in the test with ETV7, 1 fold enrichment (6-mer frequency, TF over GST control); with ETV3, 1.04 fold enrichment (6-mer frequency, TF over GST control).
For ACAAGA, the binding signal in the test with ETV5 is 1.03 fold enrichment (6-mer frequency, TF over GST control); with ELF4, 1.03 fold enrichment (6-mer frequency, TF over GST control); with ELF3, 1.1 fold enrichment (6-mer frequency, TF over GST control); with ETV7 it was 1.02 fold enrichment (6-mer frequency, TF over GST control).
As to CGGTTA, the binding signal with GABPA was 1.01 fold enrichment (6-mer frequency, TF over GST control); with ELF1, 1 fold enrichment (6-mer frequency, TF over GST control); with EHF it was 1.02 fold enrichment (6-mer frequency, TF over GST control); with SPIB, 1.02 fold enrichment (6-mer frequency, TF over GST control); with FEV it was 1.04 fold enrichment (6-mer frequency, TF over GST control); with ETV5, 1.05 fold enrichment (6-mer frequency, TF over GST control). Moreover, the binding signal in the test with ETV2 is 1.06 fold enrichment (6-mer frequency, TF over GST control); with ELF3, 1 fold enrichment (6-mer frequency, TF over GST control); with SPDEF, 1.15 fold enrichment (6-mer frequency, TF over GST control); in the test with ETV7, 1 fold enrichment (6-mer frequency, TF over GST control); in the test with ETV6, 1.09 fold enrichment (6-mer frequency, TF over GST control).
